TDP1 inh – blocks human tyrosyl-DNA phosphodiesterase 1 | Q9NUW8 | recombinant TDP1, AlphaScreen DNA substrate cleavage | Potency, µM (highest dose often 130 µM), for the others: top-dose activity change, negative = inhibition, most hits filed as inhibitors | 350,000 compounds, 0.28% hits | AID 485290; further: nearly all actives have a fitted effect of over 40% in size
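Here, a 5' biotin and 3' phosphotyrosine-FITC DNA oligonucleotide reports Tdp1 activity: intact substrate bridges AlphaScreen beads, while cleavage leaves a 3' phosphate and drops signal. All incubations at room temperature.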
VDR inhibitor – vitamin D3 receptor (human) inhibition | 400,000 compounds, 0.93% hits | AID 504847 | VDR-SRC2-3 peptide fluorescence polarization, 2 h | P11473 | Potency, µM, without a hit: max response, negative = inhibition, most hits filed as inhibitors
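Two reagent solutions held at 4 deg C in the dark were dispensed, compounds pinned at 23 nl, and the mixture incubated 2 h at room temperature. Read-out: fluorescence polarization of VDR–SRC2-3 peptide binding.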
DT40 TDP1 CPT – growth inhibition of DT40 Tdp1-/-;hTDP1 cells with camptothecin (screen for TDP1 inhibitors); chicken DT40 Tdp1-/-;hTDP1 cells + 20 nM CPT, ATP luminescence, 48 h; Potency, µM (titrated, usually from 46.2 µM), inactives show at the highest dose activity change, negative = growth inhibition, most hits filed as inhibitors; 420,000 compounds, 12% hits; further: nearly all actives have a fitted effect of over 55% in size
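Chicken DT40 Tdp1-/- cells stably complemented with human TDP1 were seeded at 400 cells/well in medium containing 20 nM camptothecin, exposed to pin-transferred compounds, and grown at 37 °C for at least 48 hr. Viability was read as ATP luminescence.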
TDP1 cell noCPT – qHTS for Inhibitors of human tyrosyl-DNA phosphodiesterase 1 (TDP1): qHTS in cells in absence of CPT; Potency, µM (highest dose often 46.2 µM), inactives show at the highest dose activity change, negative = growth inhibition, most hits filed as inhibitors; 420,000 compounds, 15% hits; DT40 Tdp1-/- hTDP1 cells, no CPT, ATP luminescence, 48 h; AID 686978, 2013; further: nearly all actives have a fitted effect of over 55% in size
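Cells were dispensed at 400 per well, compounds added by pin tool, plates incubated ≥48 hr at 37 °C, then CellTiter-Glo added for 30 min at room temperature before luminescence reading. Line: DT40 Tdp1-/- complemented with hTDP1; camptothecin omitted.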
GCN5L2 inh – GCN5L2 (KAT2A) acetyltransferase inhibition; 390,000 compounds, 0.21% hits; GCN5L2 HAT assay, ThioGlo1 CoA-SH fluorescence; Potency, µM (titrated, usually from 58.9 µM), for the others: at the highest dose activity change, negative = inhibition, most hits filed as inhibitors; Q92830
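GCN5L2 (20nM final) in 50mM HEPES, 0.1mM EDTA pH 7.5, 0.01% Tween-20 was preincubated 15 min at room temperature with compound, then given ThioGlo1 (50uM), H3(1-25) peptide (75uM) and acetyl-CoA (70uM); CoA-thiol fluorescence (Ex340/Em540) was read at 0 and 20 min.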
PLK1 PBD inh – inhibitors of human PLK1 polo-box domain binding | 360,000 compounds, 2.8% hits | P53350 | Potency, µM, inactives show max response, negative = inhibition, actives largely listed as inhibitors | Plk1 PBD binding of FITC phosphopeptide, fluorescence polarization; further: series mostly up to about 57 µM; nearly all actives have a fitted effect of over 65% in size
Target sequence (P53350 whole entry, looked up, the tested form may be a part): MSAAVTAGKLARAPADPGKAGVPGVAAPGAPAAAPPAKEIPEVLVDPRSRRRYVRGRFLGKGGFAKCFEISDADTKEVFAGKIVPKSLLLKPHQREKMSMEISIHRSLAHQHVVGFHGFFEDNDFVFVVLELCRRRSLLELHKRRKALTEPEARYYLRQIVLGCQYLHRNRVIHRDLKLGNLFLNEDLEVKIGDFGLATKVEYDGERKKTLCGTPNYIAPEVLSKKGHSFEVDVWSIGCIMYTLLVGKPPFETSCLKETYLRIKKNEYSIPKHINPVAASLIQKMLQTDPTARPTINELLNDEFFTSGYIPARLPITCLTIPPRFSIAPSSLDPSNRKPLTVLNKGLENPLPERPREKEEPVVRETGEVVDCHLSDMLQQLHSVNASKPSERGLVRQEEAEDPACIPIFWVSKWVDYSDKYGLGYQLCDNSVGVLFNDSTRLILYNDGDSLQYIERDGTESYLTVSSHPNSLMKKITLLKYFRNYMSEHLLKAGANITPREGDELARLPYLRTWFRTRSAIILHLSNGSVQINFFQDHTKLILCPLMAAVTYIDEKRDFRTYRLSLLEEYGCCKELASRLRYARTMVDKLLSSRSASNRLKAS
Starred values were filed as active, the others as inactive. Hits are enriched below; roughly 18% of the tested compounds scored in any of these assays. The call rests on the fitted dose curve; in most records, active means well fitted curve in the direction sought with a large enough effect; inconclusive means small, poorly fitted or top-dose-only effect, or another doubt; inactive means no such curve, though single readings can be large; an effect the other way counts as inactive or inconclusive. On the % scale 0 is the no-effect control and ±100 the full control effect; potency means the concentration at half of the fitted maximal effect.

`CCn1c(CN2CCOCC2)nc2cc(NC(=O)c3ccc([N+](=O)[O-])cc3)ccc21` gave TDP1 inh -4%, VDR inhibitor 0%, DT40 TDP1 CPT -21%, TDP1 cell noCPT -24% and GCN5L2 inh -8%.
`O=C(COC(=O)CCNS(=O)(=O)c1ccc(Cl)cc1)Nc1ccccc1OC(F)F` gave TDP1 inh 10%, VDR inhibitor -21%, DT40 TDP1 CPT 1%, TDP1 cell noCPT -1%, GCN5L2 inh -4% and PLK1 PBD inh -4%.
Screening CSC[C@H]1CN(c2ccccc2)C(=O)[C@@H]1CC(=O)Nc1ccccc1 returned DT40 TDP1 CPT inconclusive, TDP1 cell noCPT inconclusive and PLK1 PBD inh 0%.
For Cc1ccc(NC(=O)C2(C)CCN2C(=O)CC(c2ccccc2)c2ccccc2)cc1 (stereo not given) the results were DT40 TDP1 CPT inconclusive, TDP1 cell noCPT inconclusive and PLK1 PBD inh -5%.
For C[C@@H]1CN([C@H](C)CO)C(=O)c2c(c3ccccc3n2C)-c2ccccc2CO[C@@H]1CN(C)S(=O)(=O)c1cccs1 the results were DT40 TDP1 CPT inconclusive, TDP1 cell noCPT 21µM* and PLK1 PBD inh -4%.
Cc1ccc(F)c(S(=O)(=O)NC(=O)C2(C)CCN2C(=O)C2(c3ccc(Cl)cc3)CCC2)c1 (stereo not given) was read as DT40 TDP1 CPT 16µM*, TDP1 cell noCPT inconclusive and PLK1 PBD inh -26%.
COc1ccc(S(=O)(=O)N(CC(=O)NCCc2ccccc2)c2ccc(Cl)cc2)cc1 was read as VDR inhibitor 3%, DT40 TDP1 CPT -26%, TDP1 cell noCPT -20% and GCN5L2 inh 15%.
`Cn1c(=O)c(-c2ccc(Cl)cc2)nc2cnc(Oc3cccc(Cl)c3)nc21` gave VDR inhibitor -14%, DT40 TDP1 CPT -22%, TDP1 cell noCPT -11% and GCN5L2 inh -11%.
Screening CCN(CC)CC(O)COCCC12CC3CC(CC(C3)C1)C2 (stereo not given) returned TDP1 inh 2%, VDR inhibitor 10%, DT40 TDP1 CPT inconclusive, TDP1 cell noCPT inconclusive, GCN5L2 inh 0% and PLK1 PBD inh 0%.
`Cc1ccc(C)c(C2=NNC(=NCc3ccccc3)SC2)c1` gave TDP1 inh 10%, VDR inhibitor -25%, DT40 TDP1 CPT inconclusive, TDP1 cell noCPT inconclusive, GCN5L2 inh inconclusive and PLK1 PBD inh -24%.
`CNC(=S)N/N=C(\C)c1ccc(Cl)c(Cl)c1` gave TDP1 inh 4%, VDR inhibitor -14%, DT40 TDP1 CPT 4.1µM*, TDP1 cell noCPT 5.2µM*, GCN5L2 inh 1% and PLK1 PBD inh -6%.
For COCCn1c(N)c(C(=O)NCC2CCCO2)c2nc3ccccc3nc21 (stereo not given) the results were TDP1 inh 2%, VDR inhibitor -9%, DT40 TDP1 CPT inconclusive, TDP1 cell noCPT inconclusive, GCN5L2 inh inconclusive and PLK1 PBD inh -6%.
`COc1cc(CNc2ncnc3c2ncn3[C@H]2CN(Cc3ccncc3)C[C@@H](CO)O2)cc(OC)c1OC` gave DT40 TDP1 CPT 13µM*, TDP1 cell noCPT 13µM* and PLK1 PBD inh -10%.
Screening CCC(C)Sc1ccc([C@H]2N[C@@](C)(C(=O)OC)[C@H]3C(=O)N(CC)C(=O)[C@@H]23)cc1 (stereo not given in full) returned TDP1 inh 1%, VDR inhibitor 0%, DT40 TDP1 CPT 16µM*, TDP1 cell noCPT 18µM*, GCN5L2 inh 1% and PLK1 PBD inh 1%.
FC(F)Oc1ccc(NC(=S)Nc2ccc3cn[nH]c3c2)cc1 was read as TDP1 inh 2%, VDR inhibitor -4%, DT40 TDP1 CPT -7%, TDP1 cell noCPT -8%, GCN5L2 inh -2% and PLK1 PBD inh -14%.
For COc1ccc(-c2cc(C(=O)Nc3c(C)nn(Cc4ccccc4Cl)c3C)no2)cc1OC the results were TDP1 inh 3%, VDR inhibitor -9%, DT40 TDP1 CPT inconclusive, TDP1 cell noCPT inconclusive, GCN5L2 inh -7% and PLK1 PBD inh -3%.
COc1ccc(C(=O)Nc2nc3n(n2)C(c2ccccc2)C=C(c2ccccc2)N3)cc1 (stereo not given) was read as TDP1 inh 9%, VDR inhibitor -3%, DT40 TDP1 CPT 18µM*, TDP1 cell noCPT inconclusive and GCN5L2 inh -7%.
CCCN(CCC)C[C@@H]1CCCCN1CCNC(=O)N1c2ccccc2C(=O)Nc2cccnc21 was read as TDP1 inh -12%, VDR inhibitor 4%, DT40 TDP1 CPT -8%, TDP1 cell noCPT -5% and GCN5L2 inh -11%.
For CC1(C(=O)Nc2ccc3nc[nH]c3c2)CCN1C(=O)C1(c2ccccc2)CC1 (stereo not given) the results were DT40 TDP1 CPT inconclusive, TDP1 cell noCPT -7% and PLK1 PBD inh 3%.
COCCCNCCCOc1ccc(Cl)cc1Br was read as TDP1 inh -2%, VDR inhibitor 31%, DT40 TDP1 CPT 26µM*, TDP1 cell noCPT inconclusive, GCN5L2 inh -3% and PLK1 PBD inh -11%.
For CN(C)/C=C/C(=O)c1ccc(Br)cc1 the results were TDP1 inh -5%, VDR inhibitor -13%, DT40 TDP1 CPT 43%, TDP1 cell noCPT -7%, GCN5L2 inh -12% and PLK1 PBD inh -17%.
Screening CN(CC(=O)Nc1ccc(F)cc1)C(=O)c1cccc(S(=O)(=O)N2CCN(c3ccccc3)CC2)c1 returned TDP1 inh -3%, VDR inhibitor 5%, DT40 TDP1 CPT 16µM*, TDP1 cell noCPT 21µM*, GCN5L2 inh -4% and PLK1 PBD inh -5%.
Screening CC1=C(C(=O)Nc2cc(Cl)ccc2C)C2(CCCCC2)OC1=O returned TDP1 inh 6%, VDR inhibitor -9%, DT40 TDP1 CPT inconclusive, TDP1 cell noCPT inconclusive and GCN5L2 inh -3%.
`COCCNC(=O)C1(C)CCCN(Cc2ccc(Oc3ccccc3)cc2)C1` (stereo not given) gave DT40 TDP1 CPT inconclusive, TDP1 cell noCPT 21µM* and PLK1 PBD inh -6%.
Screening O=C(COC(=O)c1cc(=O)[nH]c2ccccc12)Nc1ccc(F)cc1 returned TDP1 inh 0%, VDR inhibitor inconclusive, DT40 TDP1 CPT -11%, TDP1 cell noCPT -6%, GCN5L2 inh -9% and PLK1 PBD inh -3%.
For CCOc1ccc(CCNC(=O)CCn2c(=O)c3cccn3c3ccc(F)cc32)cc1OCC the results were TDP1 inh 5%, VDR inhibitor 5%, DT40 TDP1 CPT inconclusive, TDP1 cell noCPT 13µM* and GCN5L2 inh -11%.

Assay outcomes deposited in PubChem BioAssay by National Center for Advancing Translational Sciences (NCATS).
